Source: PMC5540273 (PLoS ONE, 2017)

Assays:
Conditions in all cases: concentration: 1 μM, replicates: in singlicate; n = 1
[1] = test system: EPHB4
[2] = test system: EPHB6
[3] = test system: ERBB2
[4] = test system: ERBB3
[5] = test system: ERBB4
[6] = test system: T1, ERK1
T1 construct: gene MAPK3

[7] = test system: T2, ERK2
T2 construct: gene MAPK1

[8] = test system: T3, ERK3
T3 construct: gene MAPK6

[9] = test system: T4, ERK4
T4 construct: gene MAPK4

[10] = test system: T5, ERK5
T5 construct: gene MAPK7

[11] = test system: T6, ERK8
T6 construct: gene MAPK15

[12] = test system: ERN1
[13] = test system: T7, FAK
T7 construct: gene PTK2

[14] = test system: FER
[15] = test system: FES
[16] = test system: FGFR1
[17] = test system: FGFR2
[18] = test system: FGFR3
[19] = test system: FGFR4
[20] = test system: FGR
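Also: KINOMEscan kinase panel screen.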

SMILES	%Inh [1] [%]	%Inh [2] [%]	%Inh [3] [%]	%Inh [4] [%]	%Inh [5] [%]	%Inh [6] [%]	%Inh [7] [%]	%Inh [8] [%]	%Inh [9] [%]	%Inh [10] [%]	%Inh [11] [%]	%Inh [12] [%]	%Inh [13] [%]	%Inh [14] [%]	%Inh [15] [%]	%Inh [16] [%]	%Inh [17] [%]	%Inh [18] [%]	%Inh [19] [%]	%Inh [20] [%]
Cc1ccc(NC(=O)Nc2ccccc2F)cc1-c1ccc(C(=O)Nc2ccncc2)cc1 [GSK1398477]	21	20	8	0	0	8	9	11	20	0	0	13	0	16	11	19	14	23	21	26
COC(=O)C(Cc1ccccc1)NC(=O)NC1CCN(c2ccnc(Nc3ccc(F)cc3)n2)C1 (centres unmarked) [GSK1379714]	0	72	51	28	42	14	0	0	12	0	0	0	0	30	0	0	51	26	0	0
CC(C)c1cc(-c2ccc3c(N)n[nH]c3c2)nc(N)n1 [GSK2250882]	18	4	25	0	0	1	0	0	26	0	0	4	0	14	19	0	18	9	8	34
Cc1cnc(N)c(/C=C/c2cncc(C(=O)NCCc3ccc(Cl)cc3Cl)c2)c1.Cl [GSK190937]	9	0	7	0	0	7	0	0	6	0	0	0	0	4	0	0	9	13	6	17
COc1ccc(Nc2nccc(-c3ccc(NC(=O)c4cc5cc(F)ccc5[nH]4)cc3)n2)cc1 [GSK1229496]	16	6	38	13	6	0	0	0	0	0	0	0	0	16	15	0	19	9	0	10
Fc1ccc(-c2nn3cccc(F)c3c2-c2ccncc2)cc1 [GW475620]	10	0	39	0	30	21	10	0	4	0	15	0	1	17	0	23	25	6	0	15
NS(=O)(=O)c1cccc(N/C=C2\C(=O)Nc3ccc(S(=O)(=O)Cc4c(Cl)cccc4Cl)cc32)c1 [GSK398099]	15	44	0	0	37	0	0	24	48	0	0	7	0	7	1	0	0	7	9	31
Nc1cccc(-c2ccc3c(N)n[nH]c3c2)n1 [GSK2192730]	5	0	0	0	0	0	0	0	35	8	0	24	0	0	0	0	0	0	0	10
CNc1nc(-c2ccc3c(N)n[nH]c3c2)cc(N2C[C@@H](C(=O)Nc3ccccc3)CC[C@H]2C)n1 [GSK2298859]	14	9	12	0	19	0	0	6	0	0	0	2	0	33	0	23	0	16	0	22
CNC(=O)c1ccc(C)c(-n2c(C)cc(OCc3ccc(F)cc3F)c(Br)c2=O)c1	0	0	0	0	13	0	0	0	0	0	13	0	0	18	0	0	0	0	0	0
COc1ccc(CSc2nnc(-c3ccc4c(c3)CCO4)o2)cc1	13	0	18	0	0	0	0	0	0	6	0	0	0	0	12	0	0	0	0	14
CN1c2ccc(-c3ccc(C(N)=O)cc3)cc2-c2[nH]ncc2S1(=O)=O	18	23	12	14	14	0	4	0	0	0	17	0		8	11	5	0	0	0	20
